Laboratory results from article PMC5540273 (PLoS ONE, 2017).

Key:
Conditions in all cases: concentration: 1 μM,replicates: in singlicate; n = 1
[1] = system: CLK2
[2] = system: CLK3
[3] = system: CLK4
[4] = system: CSF1R-autoinhibited
[5] = system: CSF1R
[6] = system: CSK
[7] = system: CSNK1A1L
[8] = system: CSNK1A1
[9] = system: CSNK1D
[10] = system: CSNK1E
[11] = system: CSNK1G1
[12] = system: CSNK1G2
[13] = system: CSNK1G3
[14] = system: CSNK2A1
[15] = system: CSNK2A2
[16] = system: T1, CTK
T1 construct: gene MATK

[17] = system: DAPK1
[18] = system: DAPK2
[19] = system: DAPK3
[20] = system: T2, DCAMKL1
T2 construct: gene DCLK1
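Also: KINOMEscan kinase panel screen.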

Compound | %Inh [1] [%] | %Inh [2] [%] | %Inh [3] [%] | %Inh [4] [%] | %Inh [5] [%] | %Inh [6] [%] | %Inh [7] [%] | %Inh [8] [%] | %Inh [9] [%] | %Inh [10] [%] | %Inh [11] [%] | %Inh [12] [%] | %Inh [13] [%] | %Inh [14] [%] | %Inh [15] [%] | %Inh [16] [%] | %Inh [17] [%] | %Inh [18] [%] | %Inh [19] [%] | %Inh [20] [%]
C[C@@H](Oc1cc(-n2cnc3cc(-c4ccncc4)ccc32)sc1C(N)=O)c1ccccc1Cl [GSK479719] | 28 | 5 | 68 | 0 | 29 | 0 | 15 | 0 | 17 | 8 | 13 | 0 | 23 | 0 | 35 | 21 | 61 | 30 | 22 | 0
CS(=O)(=O)Nc1ccc(-c2ccnc3[nH]ccc23)cc1 [GSK993273] | 94.8 | 58 | 96.3 | 0 | 32 | 0 | 21 | 5 | 20 | 33 | 0 | 0 | 17 | 0 | 16 | 0 | 73 | 54 | 89 | 6
Cn1ccc2ncnc(Oc3ccc(NC(=O)Nc4cc(C(C)(C)C)on4)c(Cl)c3)c21 | 95.1 | 0 | 10 | 43 | 100 | 0 | 15 | 6 | 6 | 0 | 17 | 15 | 0 | 21 | 30 | 48 | 0 | 0 | 0 | 25
CCN1CCN(CCCC(=O)Nc2n[nH]c3nc(-c4ccc(O)cc4)c(Br)cc23)CC1 [SB-731579] | 8 | 66 | 45 | 0 | 0 | 0 | 0 | 5 | 0 | 0 | 0 | 0 | 0 | 0 | 0 | 34 | 41 | 31 | 61 | 0
Cc1nnc(-c2ccc3occ(-c4ccc(S(C)=O)cc4)c3n2)o1 (centres unmarked) | 19 | 0 | 0 | 0 | 1 | 0 | 6 | 0 | 0 | 0 | 17 | 0 | 0 | 0 | 0 | 0 | 0 | 0 | 0 | 0
CN(c1ccccc1CNc1nc(Nc2ccc3c(c2)CC(=O)N3)ncc1C(F)(F)F)S(C)(=O)=O | 84 | 23 | 84 | 2 | 17 | 3 | 9 | 19 | 0 | 1 | 0 | 0 | 13 | 70 | 92.7 | 0 | 4 | 24 | 28 | 21
C[C@@H]1CCN(C(=O)N2CCCC2)C[C@@H]1N(C)c1ncnc2[nH]ccc12 | 8 | 0 | 24 | 0 | 0 | 0 | 0 | 27 | 0 | 13 | 2 | 0 | 0 | 35 | 5 | 19 | 23 | 0 | 9 | 46
CC(C)c1nc(-c2cccc(NS(=O)(=O)c3ccccc3)c2)c(-c2ccnc(Nc3ccc4c(c3)CN(C)CC4)n2)s1 [GSK1649598] | 10 | 24 | 0 | 0 | 89 | 97.6 | 88 | 87 | 86 | 98.6 | 19 | 0 | 28 | 0 | 9 | 5 | 30 | 55 | 21 | 0
Cn1ccc2ncnc(Oc3ccc(NC(=O)Nc4cncc(C(F)(F)F)c4)c(Cl)c3)c21 | 7 | 0 | 7 | 0 | 99.4 | 0 | 0 | 0 | 0 | 0 | 0 | 5 | 0 | 0 | 0 | 0 | 0 | 0 | 0 | 0
FC(F)(F)c1cc(Br)cc(Nc2nccc(-c3cnn4ncccc34)n2)c1 [GW810578] | 95.6 | 79 | 85 | 0 | 61 | 17 | 68 | 58 | 91.9 | 75 | 13 | 31 | 0 | 0 | 32 | 0 | 2 | 1 | 18 | 19
OCCn1cc(-c2cnc3nnn(Cc4ccc5ncccc5c4)c3n2)cn1 | 0 | 0 | 0 | 25 | 0 | 33 | 0 | 15 | 0 | 0 | 1 | 0 | 9 | 0 | 0 | 0 | 0 | 0 | 0 | 66
Cc1ccn2nc(-c3ccc(F)cc3)c(-c3ccncc3)c2c1.Cl [GW457859] | 0 | 1 | 55 | 25 | 9 | 0 | 35 | 92.5 | 96.3 | 99.6 | 29 | 12 | 31 | 0 | 14 | 0 | 15 | 6 | 0 | 10
CN1CCN(CCNc2nc3cc(Oc4ccc(NC(=O)Nc5cc(C(F)(F)F)ccc5F)cc4)ccc3[nH]2)CC1.Cl.Cl [GW768504] | 0 | 0 | 14 | 0 | 60 | 0 | 0 | 19 | 0 | 6 | 0 | 0 | 0 | 0 | 7 | 0 | 0 | 0 | 0 | 34
COc1cccc(CNC(=O)NC2CCN(c3ccnc(Nc4cc(OC)c(OC)c(OC)c4)n3)C2)c1 (centres unmarked) [GSK1379765] | 0 | 0 | 16 | 29 | 15 | 20 | 16 | 0 | 14 | 18 | 0 | 0 | 27 | 3 | 0 | 0 | 0 | 0 | 14 | 19
c1ccc(Oc2ccc(Nc3ccnc4ccc(-c5ccccn5)cc34)cc2)cc1 [GW407034] | 0 | 19 | 0 | 0 | 9 | 6 | 13 | 0 | 14 | 36 | 11 | 0 | 10 | 0 | 14 | 0 | 0 | 0 | 5 | 9
C[C@@H](Oc1cc(-n2cnc3ccc(-c4ccncc4)cc32)sc1C(N)=O)c1ccccc1Cl [GSK483724] | 83 | 37 | 97.1 | 0 | 14 | 11 | 17 | 0 | 28 | 44 | 9 | 14 | 29 | 52 | 89 | 0 | 0 | 0 | 19 | 88
